Source: PubChem BioAssay (Tox21)
A number with no mark means an inactive call. Inconclusive results are not listed. Where a call stands in place of a potency, no number is given. Calls of active or inactive are those of the source. Unless noted, the call rests on the fitted dose curve; in most records, active means well fitted curve in the direction sought with a large enough effect in the repeat runs; inconclusive means weak or mixed curves; inactive means flat fitted curve, though single readings scatter.

Experiments:
[1] = qHTS assay to test for compound auto fluorescence at 535 nm (green) in HEK293 cells (AID 720680)
[2] = qHTS assay to test for compound auto fluorescence at 460 nm (blue) in HEK293 cell free culture (AID 720681)
In short: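 Test compounds were pinned into cell-free culture medium (DMEM with 10% FBS) and fluorescence was read directly at Ex/Em 405/460 nm. Signals were expressed as fluorescence equivalents of triamterene, with DMSO vehicle as control.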

[3] = qHTS assay to test for compound auto fluorescence at 535 nm (green) in HEK293 cell free culture (AID 720682)
In short: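 Intrinsic compound fluorescence is measured in culture medium containing 10% FBS, with excitation at 485 nm and detection at 535 nm, referenced to fluorescein.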

[4] = qHTS assay to test for compound auto fluorescence at 590 nm (red) in HEK293 cell free culture (AID 720683)
In short: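 Tox21 10K library compounds were pinned into cell-free DMEM with 10% FBS and fluorescence was read at excitation 540 nm. Activity is expressed as Rose Bengal sodium equivalency.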

[5] = qHTS assay to test for compound auto fluorescence at 590 nm (red) in HepG2 cell free culture (AID 720684)
In short: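 Readout: intrinsic compound fluorescence at 590 nm emission after 540 nm excitation, scaled to Rose Bengal sodium. Matrix was cell-free MEM with 10% FBS; DMSO vehicle wells served as control.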

[6] = qHTS assay to test for compound auto fluorescence at 460 nm (blue) in HepG2 cell free culture (AID 720685)
In short: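 Cell-free plates of MEM plus 10% FBS received 23 nL compound or DMSO vehicle; blue-channel (405/460 nm) intensity scored against triamterene as reference fluorophore.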

[7] = qHTS assay to test for compound auto fluorescence at 535 nm (green) in HepG2 cell free culture (AID 720686)
[8] = qHTS assay to test for compound auto fluorescence at 460 nm (blue) in HepG2 cells (AID 720687)
In short: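 Cells (2,000/well in MEM with 10% FBS) attached overnight at 37 C, then were exposed to compound or DMSO for 1 hr at 37 C, 5% CO2. Fluorescence read at Ex/Em 405/460 nm, expressed as triamterene-equivalent signal.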

[9] = target: Glucocorticoid receptor (Homo sapiens) (UniProt P04150); assay: qHTS assay to identify small molecule agonists of the glucocorticoid receptor (GR) signaling pathway (AID 720691; active means well fitted activation curve with a large enough effect in the signal ratio in the repeat runs, not every such curve was filed as active; the % refers to the signal ratio)
In short: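 Cells: GR-bla HeLa, endogenous GR with stably integrated GRE-beta-lactamase reporter. Treatment 18 h, 37 C, compounds delivered in DMSO. Detection via LiveBLAzer B/G FRET substrate, 2 h RT, fluorescence intensity.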

[10] = target: Glucocorticoid receptor (Homo sapiens) (UniProt P04150); assay: qHTS assay to identify small molecule antagonists of the glucocorticoid receptor (GR) signaling pathway (AID 720692; active means well fitted inhibition curve with a large enough effect in the signal ratio in the repeat runs, not every such curve was filed as active; the % refers to the signal ratio; further: potency means the concentration at half of the fitted maximal effect)
In short: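 Quantitative HTS in antagonist format: HeLa cells expressing endogenous GR and a stably integrated GRE-bla reporter, stimulated with 5 nM dexamethasone (final) alongside test compounds for 18 h.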

Chain of Glucocorticoid receptor (Homo sapiens) (P04150 whole entry, looked up): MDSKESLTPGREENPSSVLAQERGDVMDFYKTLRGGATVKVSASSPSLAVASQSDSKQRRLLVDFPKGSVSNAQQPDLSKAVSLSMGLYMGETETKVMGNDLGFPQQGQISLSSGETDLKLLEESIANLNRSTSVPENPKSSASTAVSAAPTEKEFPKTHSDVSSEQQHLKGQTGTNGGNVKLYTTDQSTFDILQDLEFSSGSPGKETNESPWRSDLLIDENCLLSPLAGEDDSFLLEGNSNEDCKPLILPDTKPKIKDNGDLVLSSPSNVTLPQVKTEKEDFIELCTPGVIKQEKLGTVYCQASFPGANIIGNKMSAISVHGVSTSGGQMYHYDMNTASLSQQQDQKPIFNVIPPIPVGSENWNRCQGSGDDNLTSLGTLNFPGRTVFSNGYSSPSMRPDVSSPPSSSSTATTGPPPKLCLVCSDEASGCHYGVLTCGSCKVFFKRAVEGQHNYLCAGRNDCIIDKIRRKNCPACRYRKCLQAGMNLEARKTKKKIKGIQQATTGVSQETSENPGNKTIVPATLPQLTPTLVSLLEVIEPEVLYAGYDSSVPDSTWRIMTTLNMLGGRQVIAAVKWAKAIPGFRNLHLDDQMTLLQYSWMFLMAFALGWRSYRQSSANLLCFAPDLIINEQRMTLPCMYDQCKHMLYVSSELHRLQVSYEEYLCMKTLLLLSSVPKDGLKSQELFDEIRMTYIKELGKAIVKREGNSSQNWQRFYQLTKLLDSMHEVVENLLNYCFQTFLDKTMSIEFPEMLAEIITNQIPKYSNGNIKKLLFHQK

Compound | outcome [1] | Potency [2] | outcome [3] | outcome [4] | outcome [5] | Potency [6] | outcome [7] | Potency [8] | Potency [9] | Potency [10] | fluorescence, % of fluorescein [1] | fluorescence, % of fluorescent control [2] | activity change [3] | fluorescence, % of fluorescent control [4] | fluorescence, % of Rose Bengal [5] | fluorescence, % of fluorescent control [6] | fluorescence, % of fluorescein control [7] | fluorescence, % of fluorescent control [8]
CCCCCCCCCCCCCCCC[N+](C)(C)C | inactive | inactive | inactive | inactive | inactive | inactive | inactive | inactive | – | – | – | – | – | – | – | – | – | –
CCOP(=O)(NC(C)C)Oc1ccc(SC)c(C)c1 (configuration not stated) | inactive | inactive | inactive | inactive | inactive | inactive | inactive | inactive | inactive | – | – | – | – | – | – | – | – | –
O=c1[nH]c2ccccc2n1C1CCN(CCCC(c2ccc(F)cc2)c2ccc(F)cc2)CC1 | inactive | inactive | inactive | inactive | inactive | inactive | inactive | inactive | – | – | – | – | – | – | – | – | – | –
CC[C@H]1C[C@@H]2C[C@H]3c4[nH]c5ccc(OC)cc5c4CCN(C2)[C@@H]13 | inactive | inactive | inactive | inactive | inactive | inactive | inactive | inactive | – | – | – | – | – | – | – | – | – | –
CN(C)S(=O)(=O)N(SC(F)(Cl)Cl)c1ccccc1 | inactive | inactive | inactive | inactive | inactive | inactive | inactive | inactive | – | – | – | – | – | – | – | – | – | –
CCCCCCCCCCCCCCCCCCn1cc[n+](C)c1 | inactive | inactive | inactive | inactive | inactive | inactive | inactive | inactive | inactive | – | – | – | – | – | – | – | – | –
O=[N+]([O-])c1cc(C(F)(F)F)c(Cl)c([N+](=O)[O-])c1Cl | inactive | inactive | inactive | inactive | inactive | inactive | inactive | inactive | – | – | – | – | – | – | – | – | – | –
OC(c1ccc(Cl)cc1)(c1ccc(Cl)cc1)C(Cl)(Cl)Cl | inactive | inactive | inactive | inactive | inactive | inactive | inactive | inactive | – | – | – | – | – | – | – | – | – | –
CC(=O)c1cc(C(C)(C)C)cc2c1CCC2(C)C | inactive | inactive | inactive | inactive | inactive | inactive | inactive | inactive | inactive | – | – | – | – | – | – | – | – | –
CCCN(CC)CC1COC2(CCC(C(C)(C)C)CC2)O1 (configuration not stated) | inactive | inactive | inactive | inactive | inactive | inactive | inactive | inactive | inactive | inactive | – | – | – | – | – | – | – | –
O=C(CBr)c1ccc(O)cc1 | inactive | inactive | inactive | inactive | inactive | inactive | inactive | inactive | inactive | inactive | – | – | – | – | – | – | – | –
C[C@@H]1O[C@@H](O[C@H]2C[C@@H](O)[C@]3(CO)[C@H]4[C@H](O)C[C@]5(C)[C@@H](C6=CC(=O)OC6)CC[C@]5(O)[C@@H]4CC[C@]3(O)C2)[C@H](O)[C@H](O)[C@H]1O | inactive | inactive | inactive | inactive | inactive | inactive | inactive | inactive | inactive | 268 nM (active) | – | – | – | – | – | – | – | –
CC(C)CCCCCOC(=O)c1ccccc1C(=O)OCCCCCC(C)C | inactive | inactive | inactive | inactive | inactive | inactive | inactive | inactive | inactive | inactive | – | – | – | – | – | – | – | –
CC1CCC(C(C)C)C(OC(=O)c2ccccc2N)C1 (configuration not stated) | inactive | inactive | inactive | inactive | inactive | inactive | inactive | inactive | – | inactive | – | – | – | – | – | – | – | –
CN(C)CCc1c[nH]c2cccc(O)c12 | inactive | inactive | inactive | inactive | inactive | inactive | inactive | inactive | inactive | inactive | – | – | – | – | – | – | – | –
C[C@]12Cc3nonc3C[C@@H]1CC[C@@H]1[C@@H]2CC[C@@]2(C)[C@H]1CC[C@]2(C)O | inactive | inactive | inactive | inactive | inactive | inactive | inactive | inactive | – | 7560 nM (active) | – | – | – | – | – | – | – | –
C[C@@H]1O[C@@H](O[C@@H]2C=C3CC[C@@H]4[C@H](CC[C@]5(C)[C@@H](c6ccc(=O)oc6)CC[C@]45O)[C@@]3(C)CC2)[C@H](O)[C@H](O)[C@H]1O | – | – | – | – | – | – | – | – | inactive | 57.4 nM (active) | 0.0243% [at 18.6 µM] | 0.328% [at 18.6 µM] | 0.0268% [at 18.6 µM] | -0.024% [at 18.6 µM] | -0.272% [at 18.6 µM] | 0.14% [at 18.6 µM] | -0.0466% [at 18.6 µM] | 0.187% [at 18.6 µM]
Cn1cc(C2=C(c3cn(C4CCN(Cc5ccccn5)CC4)c4ccccc34)C(=O)NC2=O)c2ccccc21 | inactive | inactive | inactive | inactive | inactive | inactive | inactive | inactive | – | 1340 nM (active) | – | – | – | – | – | – | – | –
COc1ccc(/C(=C/C(=O)N2CCOCC2)c2ccc(Cl)cc2)cc1OC | inactive | inactive | inactive | inactive | inactive | inactive | inactive | inactive | inactive | inactive | – | – | – | – | – | – | – | –
